Experimental data from PubChem BioAssay.
Inconclusive results are not listed. Calls of active or inactive are those of the source.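 The calls were made as follows, unless noted: active = inhibition above 50%, about 3 SD of the validation set; inactive = the rest.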

Assays:
[1] = rapamycin-like changes in RPL19A-GFP expression – cell-based, S. cerevisiae, multiplex flow cytometry, primary screen (AID 1862; in the data active = percent of DMSO control GFP below about 86%;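 also: lower values mimic rapamycin by blocking the RPL19A rise seen in DMSO cells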); settings: S. cerevisiae RPL19A-GFP strain, flow cytometry fluorescence, 3 h; at 10 µM; stronger effect = lower value
[2] = TOR pathway GLN3 branch reporter MEP2-GFP changes – S. cerevisiae, multiplex flow cytometry, primary screen (AID 1867;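 active = GFP response, as percent of the DMSO control, above the screen-wide mean plus 3 SD, about 139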;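 also: median GFP channel fluorescence of barcode-gated MEP2-GFP cells measured by flow cytometry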); settings: S. cerevisiae MEP2-GFP strain, 3 h, at 10 µM, stronger effect = higher value, 100% means same as DMSO wells
[3] = TOR pathway RTG branch CIT2 reporter changes – S. cerevisiae, GFP fusion, multiplex flow cytometry, primary screen (AID 1870;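 active = percent response above a set limit, the screen-wide mean plus 3 SD, cut at about 130% in these data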;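 also: barcoded CIT2-GFP strain pooled with four other GFP strains with rapamycin as positive control; median GFP fluorescence per well over plate mean of DMSO wells so 100% = DMSO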); settings: S. cerevisiae CIT2-GFP expression, 3 h, at 10 µM, stronger effect = higher value
[4] = TOR pathway LAP4-GFP level changes – S. cerevisiae, multiplex flow cytometry, primary screen (AID 1873;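 active = GFP signal, as percent of the solvent control, above the screen mean plus 3 SD, about 149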); settings: S. cerevisiae LAP4-GFP expression, 3 h, at 10 µM, stronger effect = higher value
[5] = yeast AGP1-GFP level changes, GLN3 branch – cell-based, multiplex flow cytometry, S. cerevisiae, primary screen (AID 1887;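 active = GFP signal above the screen-wide mean plus 3 SD, that is over about 124.5% of the solvent control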;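 also: AGP1-GFP fusion strain of S. cerevisiae within a five-strain barcoded multiplex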); settings: 3 h, at 10 µM, stronger effect = higher value
[6] = reduced mouse 2C T cell binding to pMHC/ICAM-1 vesicles – MLPCN validation set, flow cytometry, LFA-1/ICAM-1 modulator project, pilot screen (AID 2523;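 active = response below a set limit, under 55% cells CD8-positive and vesicle-bound, and CD8 cells' 90th-percentile brightness under 279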;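 as to vesicle binding response: mean PE anti-B7-1 fluorescence of CD8+ cells relative to row control; 100% = QL9-loaded vesicles with DMSO vehicle in the same plate row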); settings: 2C mouse CD8+ T cells, at 7 µM, stronger effect = lower value; double positive events: measured here: CD8+/vesicle+ event percentage
[7] = molecular target: Integrin beta-1 (Homo sapiens) + Integrin alpha-4 (Homo sapiens) (UniProt P13612+P05556); experiment: alpha4beta1 integrin LIBS antibody binding reduction – U937 cells, HUTS-21 mAb, flow cytometry, validation set, VLA-4 allosteric modulator project, pilot screen (AID 2674); settings: HUTS-21 LIBS mAb binding, at 6.7 µM, stronger effect = higher value, binding induced by LDV ligand;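 also: antibody binding induced by the VLA-4 ligand LDV present at three times its Kd; 0% = LDV ligand with antibody and no compound and 100% = antibody without LDV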
Chain of Integrin beta-1 (Homo sapiens) + Integrin alpha-4 (Homo sapiens) (P05556 whole entry, looked up): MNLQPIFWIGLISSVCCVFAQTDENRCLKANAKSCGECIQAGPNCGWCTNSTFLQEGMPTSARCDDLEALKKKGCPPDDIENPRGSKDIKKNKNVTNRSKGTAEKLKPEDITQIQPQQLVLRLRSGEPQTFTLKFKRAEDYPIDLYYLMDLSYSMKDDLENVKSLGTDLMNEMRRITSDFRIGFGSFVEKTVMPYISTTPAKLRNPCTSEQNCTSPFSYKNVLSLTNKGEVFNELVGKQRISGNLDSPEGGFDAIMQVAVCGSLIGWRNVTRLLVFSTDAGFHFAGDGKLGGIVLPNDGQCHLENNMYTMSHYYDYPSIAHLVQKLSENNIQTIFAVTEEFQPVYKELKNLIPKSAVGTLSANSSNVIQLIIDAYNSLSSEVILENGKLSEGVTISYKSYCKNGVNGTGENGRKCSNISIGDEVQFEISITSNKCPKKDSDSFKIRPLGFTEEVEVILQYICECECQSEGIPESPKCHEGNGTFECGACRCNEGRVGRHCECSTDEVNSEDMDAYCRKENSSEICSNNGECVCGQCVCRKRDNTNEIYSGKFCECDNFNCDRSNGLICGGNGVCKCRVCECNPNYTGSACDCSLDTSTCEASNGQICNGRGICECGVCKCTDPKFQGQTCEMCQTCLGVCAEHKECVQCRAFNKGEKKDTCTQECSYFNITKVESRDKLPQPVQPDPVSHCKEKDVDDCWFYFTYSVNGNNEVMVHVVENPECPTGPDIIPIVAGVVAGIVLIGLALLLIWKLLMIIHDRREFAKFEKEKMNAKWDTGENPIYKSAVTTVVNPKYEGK
Chain of Integrin beta-1 (Homo sapiens) + Integrin alpha-4 (Homo sapiens) (P13612 whole entry, looked up): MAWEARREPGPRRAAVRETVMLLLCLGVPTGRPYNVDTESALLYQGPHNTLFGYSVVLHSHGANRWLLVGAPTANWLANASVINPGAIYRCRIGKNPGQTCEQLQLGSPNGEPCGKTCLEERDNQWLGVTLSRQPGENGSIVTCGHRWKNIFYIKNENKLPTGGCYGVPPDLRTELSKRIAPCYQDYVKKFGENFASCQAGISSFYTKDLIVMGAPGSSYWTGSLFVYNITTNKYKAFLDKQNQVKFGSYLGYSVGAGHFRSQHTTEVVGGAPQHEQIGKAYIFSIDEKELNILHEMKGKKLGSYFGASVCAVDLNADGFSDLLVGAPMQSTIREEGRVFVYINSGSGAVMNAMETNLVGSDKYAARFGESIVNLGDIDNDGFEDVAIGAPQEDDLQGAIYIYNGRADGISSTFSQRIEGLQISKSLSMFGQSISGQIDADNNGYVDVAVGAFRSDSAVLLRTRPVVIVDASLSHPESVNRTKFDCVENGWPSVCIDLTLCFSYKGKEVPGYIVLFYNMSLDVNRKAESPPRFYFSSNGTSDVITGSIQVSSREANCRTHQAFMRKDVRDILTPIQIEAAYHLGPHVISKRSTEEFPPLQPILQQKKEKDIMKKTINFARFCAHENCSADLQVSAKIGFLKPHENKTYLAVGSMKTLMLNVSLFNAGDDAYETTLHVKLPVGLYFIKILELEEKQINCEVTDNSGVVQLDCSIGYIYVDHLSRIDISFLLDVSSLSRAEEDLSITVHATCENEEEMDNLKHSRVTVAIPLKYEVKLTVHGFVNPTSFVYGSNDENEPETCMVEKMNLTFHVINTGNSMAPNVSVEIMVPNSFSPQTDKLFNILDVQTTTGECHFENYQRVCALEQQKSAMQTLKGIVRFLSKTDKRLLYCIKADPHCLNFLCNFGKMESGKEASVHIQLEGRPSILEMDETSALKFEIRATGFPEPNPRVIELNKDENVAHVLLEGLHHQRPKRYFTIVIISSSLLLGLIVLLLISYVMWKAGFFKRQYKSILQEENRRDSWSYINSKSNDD

[8] = calorie-restriction mimetic ROS inhibitors, yeast – validation compound set, pilot screen (AID 2706;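 active = superoxide response below 65% of plate, a cut near 3 SD across the whole screen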;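 also: yeast exposed to compound for one week at 30 degrees C before staining; 100% = mean of all compound wells on the same plate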); settings: S. cerevisiae aging, superoxide DHE fluorescence; at 10 µM; stronger effect = lower value
[9] = molecular target: Beta-adrenergic receptor kinase 1 (Homo sapiens) (UniProt P25098); experiment: GRK2 binders displacing RNA aptamer, biochemical, validation, human GRK2, bead flow cytometry (AID 488806;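 active = aptamer binding inhibition above 30%, about 3 SD of noise from non-fluorescent compounds; inactive = inhibition at or below 30%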); settings: bead-bound GRK2, FAM-aptamer displacement, at 10 µM, stronger effect = higher value
Chain of Beta-adrenergic receptor kinase 1 (Homo sapiens) (P25098 whole entry, looked up): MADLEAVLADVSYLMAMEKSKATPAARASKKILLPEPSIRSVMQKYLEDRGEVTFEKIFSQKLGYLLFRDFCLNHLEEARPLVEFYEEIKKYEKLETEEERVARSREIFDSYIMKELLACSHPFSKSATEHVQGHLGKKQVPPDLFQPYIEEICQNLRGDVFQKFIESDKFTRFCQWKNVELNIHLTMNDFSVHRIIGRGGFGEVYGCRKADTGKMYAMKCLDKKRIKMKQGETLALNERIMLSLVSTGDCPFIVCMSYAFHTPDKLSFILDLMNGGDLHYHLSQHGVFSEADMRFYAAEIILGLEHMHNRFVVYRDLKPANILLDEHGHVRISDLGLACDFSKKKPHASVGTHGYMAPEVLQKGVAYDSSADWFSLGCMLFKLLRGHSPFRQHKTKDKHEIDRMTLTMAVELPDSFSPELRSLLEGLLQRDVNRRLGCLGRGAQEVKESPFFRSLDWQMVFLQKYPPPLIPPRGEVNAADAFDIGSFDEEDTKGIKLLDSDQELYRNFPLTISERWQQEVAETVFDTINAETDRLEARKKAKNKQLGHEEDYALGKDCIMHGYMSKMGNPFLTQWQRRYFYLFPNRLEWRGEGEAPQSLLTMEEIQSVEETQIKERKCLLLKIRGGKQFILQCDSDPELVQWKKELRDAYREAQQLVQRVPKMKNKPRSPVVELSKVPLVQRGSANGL

[10] = molecular target: Beta-2 adrenergic receptor (Homo sapiens) (UniProt P07550); experiment: agonist-induced loss of surface beta2AR – cell-based, FAP fluorogen, flow cytometry, validation set, pilot screen (AID 504459;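 active = percent response above 42, roughly 3 SD of non-fluorescent test compounds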;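 also: agonist-driven loss of surface beta2AR via internalization measured by FAP dye flow cytometry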); settings: Am2.2-beta2AR cells, at 10 µM, stronger effect = higher value
Chain of Beta-2 adrenergic receptor (Homo sapiens) (P07550 whole entry, looked up): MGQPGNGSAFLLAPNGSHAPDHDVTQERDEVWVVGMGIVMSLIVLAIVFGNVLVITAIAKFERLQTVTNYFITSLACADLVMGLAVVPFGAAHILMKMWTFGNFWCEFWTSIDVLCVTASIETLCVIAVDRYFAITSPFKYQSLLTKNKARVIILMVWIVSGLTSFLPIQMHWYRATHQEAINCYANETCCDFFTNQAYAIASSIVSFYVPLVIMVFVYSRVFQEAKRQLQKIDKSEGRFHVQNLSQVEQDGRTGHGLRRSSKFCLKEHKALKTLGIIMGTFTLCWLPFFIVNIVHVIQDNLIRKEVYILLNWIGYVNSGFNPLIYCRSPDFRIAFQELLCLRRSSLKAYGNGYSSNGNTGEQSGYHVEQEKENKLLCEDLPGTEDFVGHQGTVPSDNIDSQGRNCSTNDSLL

[11] = molecular target: AP-2 complex subunit beta (Homo sapiens) (UniProt P63010); experiment: beta-arrestin/AP2 interaction blockers – biochemical, validation set, GST-AP2 beads, flow cytometry, pilot screen (AID 504541;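 active = inhibition above 54%, about 3 SD of non-fluorescent compounds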;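 also: AP2 carries R879A mutation and is captured from E. coli lysate; bead-bound FITC arrestin peptide fluorescence measuring arrestin peptide binding to AP2; 0% = DMSO wells and 100% = excess unlabeled arrestin peptide control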); settings: FITC arrestin peptide, at 10 µM, stronger effect = higher value, AP2 beta2 appendage fragment, R879A mutant
Chain of AP-2 complex subunit beta (Homo sapiens) (P63010 whole entry, looked up, the tested form may be a part, one chain of several): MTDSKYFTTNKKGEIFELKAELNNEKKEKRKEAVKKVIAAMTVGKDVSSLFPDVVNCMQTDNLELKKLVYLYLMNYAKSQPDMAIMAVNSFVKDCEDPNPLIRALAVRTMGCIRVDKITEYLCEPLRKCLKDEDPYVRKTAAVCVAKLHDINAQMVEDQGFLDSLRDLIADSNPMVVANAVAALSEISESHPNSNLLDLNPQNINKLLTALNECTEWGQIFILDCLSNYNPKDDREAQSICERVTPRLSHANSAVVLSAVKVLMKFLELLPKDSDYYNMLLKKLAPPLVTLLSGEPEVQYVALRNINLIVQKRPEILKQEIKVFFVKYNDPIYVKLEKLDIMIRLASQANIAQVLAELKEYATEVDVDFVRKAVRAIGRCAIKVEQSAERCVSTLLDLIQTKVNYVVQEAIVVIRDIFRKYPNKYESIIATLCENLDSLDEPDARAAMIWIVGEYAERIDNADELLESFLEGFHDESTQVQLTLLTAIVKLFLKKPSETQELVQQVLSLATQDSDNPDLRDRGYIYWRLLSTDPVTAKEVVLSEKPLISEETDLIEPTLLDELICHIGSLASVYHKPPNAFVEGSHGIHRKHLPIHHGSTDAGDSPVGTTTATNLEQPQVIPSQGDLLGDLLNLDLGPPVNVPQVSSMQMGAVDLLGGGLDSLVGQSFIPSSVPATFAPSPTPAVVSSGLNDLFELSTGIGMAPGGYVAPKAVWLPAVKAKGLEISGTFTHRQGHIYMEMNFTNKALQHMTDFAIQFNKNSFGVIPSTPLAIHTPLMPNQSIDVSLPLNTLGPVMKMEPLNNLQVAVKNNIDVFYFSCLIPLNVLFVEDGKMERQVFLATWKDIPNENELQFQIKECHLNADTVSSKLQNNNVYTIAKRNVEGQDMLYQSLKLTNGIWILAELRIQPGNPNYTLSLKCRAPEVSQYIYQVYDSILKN

[12] = cytosolic pH regulators acting via V-ATPase – S. cerevisiae, pHLuorin, HTS validation (AID 504600; in the data active = response above about 15%;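 also: plate controls were DMSO for no effect and reference compound for full effect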); settings: V-ATPase proton transport, at 10 µM, stronger effect = higher value
[13] = tested on: anti-desmoglein-3 scFv antibody binding to human DSG3; experiment: blockers of pathogenic pemphigus antibody–desmoglein-3 binding – biochemical, validation compound set, bead-based, flow cytometry, pilot screen (AID 588368;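 active = binding below the plate cutoff, the plate median minus 3 SD, with a reading above zero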;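 also: signal is the median channel fluorescence of bead-bound GFP antibody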); settings: Protein G beads, DSG3-Fc, scFv-GFP binding, at 10 µM, stronger effect = lower value
[14] = Nile Red efflux blockade in pump-expressing yeast – validation compound set, multiplex, phenotypic, pilot screen (AID 588506;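 active = efflux inhibition above 0.42, the validation set average plus 4 SD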;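 also: Nile Red retained in cells so higher fluorescence means more efflux inhibition; 0 = negative control wells and 1 = enniatin B 25 µM full block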); settings: S. cerevisiae pump-expressing triplex, Nile Red efflux flow cytometry; at 10 µM; stronger effect = higher value; the pumps come from Candida albicans
[15] = molecular target: ATP-binding cassette sub-family B member 6 (Homo sapiens) (UniProt Q9NP58); experiment: blockers of ABCB6-driven porphyrin uptake – K562-ABCB6 cells, flow cytometry, validation set, pilot screen (AID 588550;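 active = inhibition above the screen-wide mean plus 3 SD, about 51%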;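 also: 0% = DMSO wells and 100% = benzethonium chloride 70 µM positive control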); settings: K562-ABCB6 porphyrin accumulation, 1 h, at 10 µM, stronger effect = higher value
Chain of ATP-binding cassette sub-family B member 6 (Homo sapiens) (Q9NP58 whole entry, looked up): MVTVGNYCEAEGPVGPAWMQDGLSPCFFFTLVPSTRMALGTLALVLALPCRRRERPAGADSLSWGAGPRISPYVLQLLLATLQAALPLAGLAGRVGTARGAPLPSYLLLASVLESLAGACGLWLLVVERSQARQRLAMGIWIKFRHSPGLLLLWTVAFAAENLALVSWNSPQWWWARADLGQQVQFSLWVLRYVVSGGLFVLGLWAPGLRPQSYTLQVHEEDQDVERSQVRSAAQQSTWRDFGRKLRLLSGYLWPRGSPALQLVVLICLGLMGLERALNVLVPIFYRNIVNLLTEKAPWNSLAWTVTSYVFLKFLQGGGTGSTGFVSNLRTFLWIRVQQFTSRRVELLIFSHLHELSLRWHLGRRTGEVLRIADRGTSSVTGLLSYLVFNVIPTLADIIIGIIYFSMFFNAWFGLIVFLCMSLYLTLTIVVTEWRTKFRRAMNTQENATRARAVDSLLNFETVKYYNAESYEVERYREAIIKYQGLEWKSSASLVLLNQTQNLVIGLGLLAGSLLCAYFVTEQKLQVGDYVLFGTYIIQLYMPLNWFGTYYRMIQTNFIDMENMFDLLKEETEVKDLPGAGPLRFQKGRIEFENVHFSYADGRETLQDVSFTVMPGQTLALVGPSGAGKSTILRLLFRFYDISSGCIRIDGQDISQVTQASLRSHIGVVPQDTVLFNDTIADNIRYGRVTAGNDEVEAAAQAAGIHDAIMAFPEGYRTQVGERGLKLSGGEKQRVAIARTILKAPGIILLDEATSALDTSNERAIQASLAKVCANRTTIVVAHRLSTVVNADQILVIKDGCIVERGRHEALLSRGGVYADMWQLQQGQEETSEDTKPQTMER

[16] = AML differentiation inducers, ER-HoxA9 marrow cells – cell-based, GFP/MAC1 double positive, flow cytometry, validation set, primary screen (AID 588685;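 active = differentiation response of at least 50%, scaled between solvent and reference control, from cells with both markers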;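 also: compound exposure lasts four days before antibody staining and flow analysis; 0% = DMSO wells and 100% = 5 µM fulvestrant positive control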); settings: stronger effect = higher value, normalized: vehicle 0, fulvestrant 100

| Structure (SMILES) | percent of DMSO control GFP [1] | GFP response vs DMSO [2] | percent response of DMSO control [3] | GFP response vs DMSO [4] | GFP response, % of DMSO [5] | double positive events [6] | vesicle binding response [6] | inhibition [7] | superoxide response (% of plate) [8] | aptamer binding inhibition [9] | response [10] | inhibition [11] | response [12] | binding (% of control) [13] | efflux inhibition (fraction of control) [14] | inhibition [15] | differentiation response [16] |
| --- | --- | --- | --- | --- | --- | --- | --- | --- | --- | --- | --- | --- | --- | --- | --- | --- | --- |
| CC(=O)c1cc2c(cc1NC(=O)c1ccco1)OCCO2 | 103% (inactive) | 107% (inactive) | 109% (inactive) | 120% (inactive) | 110% (inactive) | 58.2% | 178% (inactive) | 10.8% (inactive) | 91.9% (inactive) | 1% (inactive) | -30.9% (inactive) | -8.68% (inactive) | -7.07% (inactive) | 99.5% (inactive) | -0.04 (inactive) | 2% (inactive) | -11.9% (inactive) |
| C=CCOC(=O)C1=C(C)NC(=O)NC1/C=C/c1ccccc1OC (stereo not given) | 100% (inactive) | 101% (inactive) | 103% (inactive) | 103% (inactive) | 108% (inactive) | 57.9% | 97% (inactive) | -1.09% (inactive) | 115% (inactive) | 1% (inactive) | -4.89% (inactive) | -14.7% (inactive) | 6.85% (inactive) | 106% (inactive) | -0.03 (inactive) | 9% (inactive) | -1.65% (inactive) |
| O=Cc1ccccc1Oc1ccccc1 | 93.3% (inactive) | 125% (inactive) | 115% (inactive) | 86.4% (inactive) | 90.3% (inactive) | 57.3% | 200% (inactive) | -14.9% (inactive) | 107% (inactive) | -5% (inactive) | -1.17% (inactive) | 32.8% (inactive) | -3.79% (inactive) | 107% (inactive) | 0.12 (inactive) | -2% (inactive) | 33.6% (inactive) |
| CN1C2CCC1CC(OC(c1ccccc1)c1ccccc1)C2 (stereo not given) | 101% (inactive) | 96.2% (inactive) | 108% (inactive) | 99.9% (inactive) | 98% (inactive) | 64.3% | 247% (inactive) | 19.3% (inactive) | 93% (inactive) | -8% (inactive) | 8.88% (inactive) | -19% (inactive) | 1.18% (inactive) | 98.4% (inactive) | -0.1 (inactive) | -11% (inactive) | 26.6% (inactive) |
| COc1ccc(C(=O)Nc2cccc3cccnc23)cc1OC | 102% (inactive) | 105% (inactive) | 105% (inactive) | 119% (inactive) | 96.3% (inactive) | 49.8% | 156% (inactive) | -18.5% (inactive) | 103% (inactive) | -4% (inactive) | 10.2% (inactive) | -6.27% (inactive) | -0.52% (inactive) | 103% (inactive) | -0.33 (inactive) | 0% (inactive) | -17.7% (inactive) |
| Cc1ccc(S(=O)(=O)n2ccnc2)cc1C | 98.4% (inactive) | 112% (inactive) | 99.6% (inactive) | 108% (inactive) | 121% (inactive) | 60.3% | 160% (inactive) | 6.55% (inactive) | 95.2% (inactive) | 1% (inactive) | -20.5% (inactive) | -13.3% (inactive) | 1.99% (inactive) | 102% (inactive) | -0.09 (inactive) | 3% (inactive) | -2.03% (inactive) |
| CCc1cc(-c2[nH]ncc2-c2ccc3c(c2)OCO3)c(O)cc1O | 99.8% (inactive) | 102% (inactive) | 105% (inactive) | 95.1% (inactive) | 99.5% (inactive) | 58.3% | 13.8% (inactive) | 9.71% (inactive) | 92.1% (inactive) | 3% (inactive) | 4.41% (inactive) | -19.7% (inactive) | 0.5% (inactive) | 107% (inactive) | -0.34 (inactive) | 4% (inactive) | -3.4% (inactive) |
| NCc1ccccc1COc1ccccc1 | 105% (inactive) | 109% (inactive) | 102% (inactive) | 117% (inactive) | 111% (inactive) | 62.7% | 179% (inactive) | 2.3% (inactive) | 96.7% (inactive) | 0% (inactive) | 4.62% (inactive) | 57% (active) | -3.28% (inactive) | 98% (inactive) | 0.05 (inactive) | 6% (inactive) | -15.2% (inactive) |
| CC(C)CN1CCN(Cc2cccn2-c2ccccn2)CC1CCO (stereo not given) | 90.9% (inactive) | 113% (inactive) | 103% (inactive) | 80.3% (inactive) | 95.9% (inactive) | 64.2% | 241% (inactive) | 22.9% (inactive) | 114% (inactive) | -2% (inactive) | -7.51% (inactive) | -9.17% (inactive) | 74.8% (active) | 102% (inactive) | 0.48 (active) | 16% (inactive) | 1.64% (inactive) |
| COc1ccc(O)c(C2=Nc3ccccc3N=C(c3ccccc3)C2)c1 | 94.6% (inactive) | 126% (inactive) | 116% (inactive) | 71.5% (inactive) | 85.2% (inactive) | 58.3% | 139% (inactive) | -10% (inactive) | 96.7% (inactive) | 4% (inactive) | -11.7% (inactive) | 13% (inactive) | -3.39% (inactive) | 96.9% (inactive) | 0.34 (inactive) | 12% (inactive) | 2.46% (inactive) |
